# Where a name gives a salt, the structure may show the parent alone. The whole screen tested about 3,300 compounds, of which about 95 (3%) showed an effect of 50% or more. This excerpt belongs to a sample that is enriched for strong results.
# Test system: HCoV-229E
# Parameters: species or system Huh-7; HTS, protection from HCoV-229E induced cell death, luminescent cell viability (CellCounting-Lite 2.0), inhibition rate
# Conditions: 24 h post infection, 1 h compound pre-incubation; 10 µM; inhibitor
row,Structure (SMILES),229E Inhibition rate [%]
1,OC[C@H]1O[C@@](CO)(OC[C@@]2(OC[C@@]3(OC[C@@]4(OC[C@@]5(OC[C@@]6(OC[C@@]7(OC[C@@]8(O[C@H]9O[C@H](CO)[C@@H](O)[C@H](O)[C@H]9O)O[C@H](CO)[C@@H](O)[C@@H]8O)O[C@H](CO)[C@@H](O)[C@@H]7O)O[C@H](CO)[C@@H](O)[C@@H]6O)O[C@H](CO)[C@@H](O)[C@@H]5O)O[C@H](CO)[C@@H](O)[C@@H]4O)O[C@H](CO)[C@@H](O)[C@@H]3O)O[C@H](CO)[C@@H](O)[C@@H]2O)[C@@H](O)[C@@H]1O [Fructo-oligosaccharide DP9/GF8],41
2,CCc1ccc(O)cc1O [4-Ethylresorcinol],19.1
3,CC(C)=CCC/C(C)=C/CC/C(C)=C/CC/C(C)=C/CC1=C(C)C(=O)c2ccccc2C1=O [Menaquinone-4],4.1
4,CC(C)=CCC1=C(O)C(=O)c2ccccc2C1=O [Lapachol],54.4
5,CC(C)=CCC1=CC(=O)c2ccccc2C1=O [Deoxylapachol],8.4
6,C[C@@H]1O[C@@H](O[C@H]2[C@H](O[C@H]3CC[C@@]4(C)[C@@H](CC[C@]5(C)[C@@H]4CC=C4[C@@H]6CC(C)(C)CC[C@]6(C(=O)O)CC[C@]45C)[C@]3(C)CO)OC[C@H](O)[C@@H]2O)[C@H](O)[C@H](O[C@@H]2O[C@H](CO)[C@@H](O[C@@H]3O[C@H](CO)[C@@H](O)[C@H](O)[C@H]3O)[C@H](O)[C@H]2O)[C@H]1O [Macranthoside B],9.3
7,NCCc1cc(O)c(O)c(O)c1 [5-Hydroxydopamine hydrochloride],11.7
8,O=P(O)(O)OC(CO)CO [β-Glycerophosphate (disodium salt hydrate)],11.7
9,COc1cc(OC)c(CCC(=O)c2ccc(O)cc2)c(OC)c1 [Loureirin B],16
10,"Oc1cc2cc[nH]c2cc1O [5,6-Dihydroxyindole]",1.6
11,CC(=O)O[C@@H]1C[C@H](O)[C@@]23CO[C@@H](O)[C@]1(C)[C@@H]2C[C@@H](O)[C@]1(C)[C@@H]3C(=O)[C@H](OC(C)=O)[C@@]2(C)[C@H](c3ccoc3)C[C@H]3O[C@]321 [Toosendanin],23.4
12,C[C@@H](CO[C@@H]1O[C@H](CO)[C@@H](O)[C@H](O)[C@H]1O)[C@@H]1CC[C@@]2(CC[C@]3(C)[C@H](CC[C@@H]4[C@@]5(C)CC[C@H](O[C@@H]6O[C@H](CO)[C@@H](O)[C@H](O)[C@H]6O[C@@H]6O[C@H](CO)[C@@H](O)[C@H](O)[C@H]6O)[C@@](C)(CO[C@@H]6O[C@H](CO)[C@@H](O)[C@H](O)[C@H]6O)[C@@H]5CC[C@]43C)[C@H]2O)CO1 [Hosenkoside K],58.2
13,C[C@H](CO[C@@H]1O[C@H](CO)[C@@H](O)[C@H](O)[C@H]1O)[C@H]1CC[C@@]2(CC[C@]3(C)[C@H](CC[C@@H]4[C@@]5(C)CC[C@H](O[C@@H]6O[C@H](CO)[C@@H](O)[C@H](O)[C@H]6O[C@@H]6O[C@H](CO)[C@@H](O)[C@H](O)[C@H]6O)[C@@](C)(CO)[C@@H]5CC[C@]43C)[C@H]2O)CO1 [Hosenkoside B],10.3
14,C[C@@H](CO[C@@H]1O[C@H](CO)[C@@H](O)[C@H](O)[C@H]1O)[C@@H]1CC[C@@]2(CC[C@]3(C)[C@H](CC[C@@H]4[C@@]5(C)CC[C@H](O[C@@H]6O[C@H](CO)[C@@H](O)[C@H](O)[C@H]6O[C@@H]6OC[C@@H](O)[C@H](O)[C@H]6O)[C@@](C)(CO[C@@H]6O[C@H](CO)[C@@H](O)[C@H](O)[C@H]6O)[C@@H]5CC[C@]43C)[C@H]2O)CO1 [Hosenkoside M],10.1
15,O=C(O)C(=O)Cc1ccc(O)cc1 [4-Hydroxyphenylpyruvic acid],21.1
16,"O=C(O)Cc1ccc(O)c(O)c1 [3,4-Dihydroxybenzeneacetic acid]",39.5
17,O=C(O)Cc1ccc(O)cc1 [4-Hydroxyphenylacetic acid],52.1
18,CN(C)CC(=O)O [N-Methylsarcosine],11.2
19,COc1cc(/C=C/C(=O)OC(C)C)ccc1O [Isopropyl ferulate],36.5
20,C[C@@H]1O[C@@H](Oc2cc(O)c3c(c2)O[C@H](c2ccc(O)c(O)c2)[C@@H](O)C3=O)[C@H](O)[C@H](O)[C@H]1O [Taxifolin 7-O-rhamnoside],9.6
21,C[C@H](CC[C@@H](O)C(C)(C)O)[C@H]1CC[C@@]2(C)[C@@H]3CC=C4[C@@H](CC[C@H](O)C4(C)C)[C@]3(C)C(=O)C[C@]12C [Bryodulcosigenin],12.5
22,COc1cc2ccc(=O)oc2c(O[C@@H]2O[C@H](CO)[C@@H](O)[C@H](O)[C@H]2O)c1O [Fraxin],10.9

# Source: PMC12431657, “Discovery and mechanistic insights of dibenzoylmethane as a broad spectrum inhibitor of coronavirus” (PLOS Pathogens, 2025)
